27 compounds from PubChem BioAssay (Tox21) can be followed below.

The structures appear in SMILES notation. Results filed as inconclusive are left out. A call without a number means that no potency is given here. A number with no mark means an inactive call. Active and inactive are the calls of the source. Calls come from the whole dose curve; as a rule, active = well fitted curve in the direction sought with a large enough effect in the repeat runs; inconclusive = weak or mixed curves; inactive = no such curve, though single readings can be large; an effect the other way counts as inactive or inconclusive.

The first assay in a line: qHTS RealTime-Glo MT Cell Viability Assay in HEK293 cells - 16 hour (AID 1224872). Note: top concentration of the series differs between compounds; nearly all actives have a fitted effect of over 50% in size. To be noted: RealTime-Glo luminescence; series mostly up to 76.8 µM. A digest of the protocol:
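Reads taken at 0, 8, 16, 24, 32 and 40 h from the same wells. HEK293 cells (600/well) carried RealTime-Glo reagents from seeding, with compound added after a 5 h settle at 37 C.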
`CCC1(C)C(=O)N(Cl)C(=O)N1Cl` (stereo not drawn): the Potency result is “inactive”. Still for that read-out and setting: with `CC(C)(C)c1cc(CCC(=O)OCCSCCOC(=O)CCc2cc(C(C)(C)C)c(O)c(C(C)(C)C)c2)cc(C(C)(C)C)c1O` the entry was “inactive”. As for `CCCCCCCCCCCCS(=O)(=O)Cl`, the activity change, negative = cytotoxicity was 11.1% [at 15.8 µM].

For `CCOc1nc(F)cc2nc(S(=O)(=O)Nc3c(Cl)cccc3C(=O)OC)nn12`, the Potency entry was “inactive”.

The nature of a further assay: qHTS RealTime-Glo MT Cell Viability Assay in HepG2 cells - 8 hour (AID 1224873). Note: nearly all actives have a fitted effect of over 55% in size. Note: potency is the fitted concentration of half-maximal effect. To be noted: RealTime-Glo luminescence; series mostly up to 76.8 µM. In outline:
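HepG2 cells (600/well) mixed with RealTime-Glo MT reagent, settled 5 h at 37 C/5% CO2 before compound addition. Nonlytic NanoLuc luminescence from viable-cell prosubstrate reduction read repeatedly during 40 h treatment at 37 C.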
For the compound `CCN(CC)c1ccc2c(c1)Oc1cc(N(CC)CC)ccc1C21OC(=O)c2ccccc21`, the Potency entry was “inactive”. On the same count and under the same terms, with `CC/C=C\C/C=C\C/C=C\CCCCCCCC(=O)OC` the entry was “inactive”; with `O=C1OC(O)C(C(Cl)Cl)=C1Cl` (stereo not drawn), “inactive”. The same measure, in the same setting: with `CC(C)(C)c1ccc(OC2CCCCC2O)cc1` (stereo not drawn) the entry was “inactive”. Same read-out and setting: with `CN[C@H]1CC[C@@H](c2ccc(Cl)c(Cl)c2)c2ccc(S(N)(=O)=O)cc21` the figure was 49 µM (active); with `C=CC(C)(C)O`, “inactive”; with `S=C1NC=NC2N=CNC12` (stereo not drawn), “inactive”. Turning to `CCSCC`, the Potency entry was “inactive”.

As for `Cc1cc(C)c(O)c(C(C)(C)C)c1`, the Potency result was “inactive”.

For `CC(=O)CC(N)=O`, the Potency result is “inactive”. The same measure, in the same setting: with `CC(C)=NNC(N)=S` the entry was “inactive”. As for `O=C(O)CN(CCCN(CC(=O)O)CC(=O)O)CC(=O)O`, the viability change, negative = cytotoxic was -18.6% [at 15.8 µM]. For `Nc1cc([N+](=O)[O-])cc(Cl)c1O`, the Potency entry was “inactive”. For the compound `CC1(C)[C@H]2CC[C@]1(C)C(=O)C2`, the Potency entry was “inactive”. With `O[Si](c1ccccc1)(c1ccccc1)c1ccccc1`, the Potency entry is “inactive”. As to `Oc1cccc2c(O)cccc12`, the Potency result was “inactive”.

In the case of `c1ccc2cc3c4ccccc4c4ccccc4c3cc2c1`, the Potency entry is “inactive”.

Regarding `Cn1ccnc1`, the Potency result was “inactive”. Same read-out and setting: next, `Cc1cccc(C)c1C`: “inactive”; `NC(=O)c1ccccc1Cl`: “inactive”.

In the case of `O=C1C=CC(=O)N1c1cccc(N2C(=O)C=CC2=O)c1`, the Potency is 21.9 µM (active). Same read-out and setting: next, `CCOc1nc(F)cc2nc(S(=O)(=O)Nc3c(Cl)cccc3C(=O)OC)nn12`: “inactive”; `CC(C)c1ccc2sc3ccccc3c(=O)c2c1`: “inactive”; `COc1cc([C@@H]2c3cc4c(cc3[C@@H](O[C@@H]3O[C@@H]5CO[C@@H](C)O[C@H]5[C@H](O)[C@H]3O)[C@H]3COC(=O)[C@H]23)OCO4)cc(OC)c1O`: “inactive”.
